Reference: PubChem BioAssay
The source made the active and inactive calls.

What was measured:
[1] = binders of probe aFSTL3 on microarray, primary screen, stem cell growth factor project, biochemical, small-molecule microarray, fluorescence 635/667 (AID 1064); settings: higher = more signal;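 note: measures binding of the biotinylated anti-FSTL3 antibody to printed compounds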
[2] = binders from COS7 lysate, DM2A8 probe, primary screen, torsin A project, cell lysate, small-molecule microarray, fluorescence 635/667 (AID 1065); settings: higher = more signal, COS7 lysate expressing mutant human TOR1A
[3] = binders of probe aFGF2 on microarray, primary screen, stem cell growth factor project, biochemical, small-molecule microarray, fluorescence 635/667 (AID 1067); settings: higher = more signal;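 note: measures binding of biotinylated aFGF2 protein to printed compounds on slides; z-score merges feature fluorescence and signal-to-noise across triplicate slides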
[4] = binders of probe aFGF10 on microarray, primary screen, stem cell growth factor project, biochemical, small-molecule microarray, fluorescence 635/667 (AID 1071); settings: higher = more signal;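 note: score merges 667 nm spot intensity and signal to noise from triplicate slides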
[5] = target: Neurogenic locus notch homolog protein 2 (Homo sapiens) (UniProt Q04721); assay: Notch2 binders on small-molecule microarrays, primary screen, biochemical, small-molecule microarray, 635 nm fluorescence, stem cell growth factors (AID 1073); settings: Notch2 binding, higher = more signal
Chain of Neurogenic locus notch homolog protein 2 (Homo sapiens) (Q04721 whole entry, looked up, canonical isoform): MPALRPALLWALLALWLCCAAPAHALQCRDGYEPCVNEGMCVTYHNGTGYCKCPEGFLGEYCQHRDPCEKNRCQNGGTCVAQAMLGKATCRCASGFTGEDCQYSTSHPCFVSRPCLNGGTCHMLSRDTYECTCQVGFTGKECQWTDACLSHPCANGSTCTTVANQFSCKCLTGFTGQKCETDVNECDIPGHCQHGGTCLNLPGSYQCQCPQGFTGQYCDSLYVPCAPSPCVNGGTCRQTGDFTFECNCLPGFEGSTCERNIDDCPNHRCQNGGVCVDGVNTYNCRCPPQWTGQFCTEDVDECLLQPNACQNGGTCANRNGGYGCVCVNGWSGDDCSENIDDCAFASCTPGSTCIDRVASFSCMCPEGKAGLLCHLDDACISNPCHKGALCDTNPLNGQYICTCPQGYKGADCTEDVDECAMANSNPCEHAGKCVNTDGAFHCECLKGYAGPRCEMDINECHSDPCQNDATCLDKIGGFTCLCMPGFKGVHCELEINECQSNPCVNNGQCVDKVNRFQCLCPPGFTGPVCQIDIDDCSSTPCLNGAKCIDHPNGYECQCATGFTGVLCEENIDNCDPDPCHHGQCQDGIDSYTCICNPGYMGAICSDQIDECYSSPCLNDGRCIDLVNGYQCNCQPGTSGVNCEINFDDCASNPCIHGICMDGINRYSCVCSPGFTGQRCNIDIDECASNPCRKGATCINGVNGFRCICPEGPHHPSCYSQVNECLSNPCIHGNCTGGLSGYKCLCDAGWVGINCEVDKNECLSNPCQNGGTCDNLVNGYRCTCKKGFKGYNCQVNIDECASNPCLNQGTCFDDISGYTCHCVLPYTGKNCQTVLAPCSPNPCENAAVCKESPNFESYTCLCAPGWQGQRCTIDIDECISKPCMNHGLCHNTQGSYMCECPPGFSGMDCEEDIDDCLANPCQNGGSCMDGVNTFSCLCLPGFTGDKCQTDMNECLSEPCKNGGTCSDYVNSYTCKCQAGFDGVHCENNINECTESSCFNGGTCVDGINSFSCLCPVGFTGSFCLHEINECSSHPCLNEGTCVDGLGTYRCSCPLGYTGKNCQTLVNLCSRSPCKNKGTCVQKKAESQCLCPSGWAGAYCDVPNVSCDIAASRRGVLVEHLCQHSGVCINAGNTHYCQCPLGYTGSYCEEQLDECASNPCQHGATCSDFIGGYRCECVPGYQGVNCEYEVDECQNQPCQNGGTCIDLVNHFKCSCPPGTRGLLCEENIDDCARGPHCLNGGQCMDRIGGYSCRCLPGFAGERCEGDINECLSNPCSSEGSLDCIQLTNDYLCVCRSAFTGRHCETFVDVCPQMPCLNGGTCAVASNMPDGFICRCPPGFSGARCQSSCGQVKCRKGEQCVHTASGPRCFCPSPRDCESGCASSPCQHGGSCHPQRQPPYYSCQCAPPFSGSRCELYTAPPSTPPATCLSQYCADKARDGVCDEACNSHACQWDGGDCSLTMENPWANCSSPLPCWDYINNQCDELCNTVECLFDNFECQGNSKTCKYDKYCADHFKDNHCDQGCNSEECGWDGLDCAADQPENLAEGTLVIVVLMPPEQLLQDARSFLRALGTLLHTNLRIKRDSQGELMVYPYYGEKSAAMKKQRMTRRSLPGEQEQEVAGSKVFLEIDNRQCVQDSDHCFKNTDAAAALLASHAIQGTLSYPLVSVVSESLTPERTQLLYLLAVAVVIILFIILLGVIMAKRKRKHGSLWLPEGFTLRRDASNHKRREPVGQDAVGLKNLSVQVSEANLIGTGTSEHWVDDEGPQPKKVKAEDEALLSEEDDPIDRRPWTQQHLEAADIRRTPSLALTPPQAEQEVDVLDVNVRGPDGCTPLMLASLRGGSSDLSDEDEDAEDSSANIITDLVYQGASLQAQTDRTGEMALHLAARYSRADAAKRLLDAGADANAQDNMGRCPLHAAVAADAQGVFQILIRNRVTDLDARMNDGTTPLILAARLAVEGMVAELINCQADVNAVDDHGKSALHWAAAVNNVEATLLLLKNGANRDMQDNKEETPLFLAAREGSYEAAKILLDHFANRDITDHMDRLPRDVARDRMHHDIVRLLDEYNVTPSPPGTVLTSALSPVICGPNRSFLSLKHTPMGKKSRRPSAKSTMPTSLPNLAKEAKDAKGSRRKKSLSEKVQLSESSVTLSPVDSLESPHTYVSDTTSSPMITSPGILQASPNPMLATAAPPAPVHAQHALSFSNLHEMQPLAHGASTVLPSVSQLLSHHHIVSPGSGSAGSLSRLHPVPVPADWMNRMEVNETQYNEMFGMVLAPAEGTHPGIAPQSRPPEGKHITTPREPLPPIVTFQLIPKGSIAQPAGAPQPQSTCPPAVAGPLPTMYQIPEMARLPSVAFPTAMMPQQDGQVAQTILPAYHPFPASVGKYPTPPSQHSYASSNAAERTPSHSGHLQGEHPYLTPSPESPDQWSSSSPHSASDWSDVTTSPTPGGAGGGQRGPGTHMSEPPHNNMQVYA

[6] = target: Pro-neuregulin-1, membrane-bound isoform (Homo sapiens) (UniProt Q02297); assay: NRG1 binders on small-molecule microarrays, primary screen, psychiatric disease protein project, biochemical, small-molecule microarray, fluorescence 635/667 (AID 1075); settings: NRG1 binding, 635 nm fluorescence, higher = more signal;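 note: score combines 667 nm spot fluorescence with signal to noise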
Chain of Pro-neuregulin-1, membrane-bound isoform (Homo sapiens) (Q02297 whole entry, looked up, the tested form may be a part, canonical isoform): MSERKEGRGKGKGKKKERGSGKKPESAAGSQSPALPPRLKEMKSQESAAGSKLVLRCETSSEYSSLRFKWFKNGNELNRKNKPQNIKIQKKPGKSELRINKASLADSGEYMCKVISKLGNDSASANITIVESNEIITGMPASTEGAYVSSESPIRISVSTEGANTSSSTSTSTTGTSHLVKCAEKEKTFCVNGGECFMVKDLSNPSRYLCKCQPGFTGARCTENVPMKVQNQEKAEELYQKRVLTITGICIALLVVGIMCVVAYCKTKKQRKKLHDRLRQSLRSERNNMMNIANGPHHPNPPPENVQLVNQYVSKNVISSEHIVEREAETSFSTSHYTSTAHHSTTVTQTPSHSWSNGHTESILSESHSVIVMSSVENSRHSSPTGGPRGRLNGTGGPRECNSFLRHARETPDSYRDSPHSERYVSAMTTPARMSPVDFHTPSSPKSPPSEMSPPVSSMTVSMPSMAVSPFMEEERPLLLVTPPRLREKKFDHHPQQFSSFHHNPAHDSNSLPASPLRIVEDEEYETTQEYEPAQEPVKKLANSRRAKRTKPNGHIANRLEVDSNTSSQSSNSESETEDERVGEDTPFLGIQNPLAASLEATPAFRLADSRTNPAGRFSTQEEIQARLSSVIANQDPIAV

[7] = test system: Neuregulin-1 EGF-like domain; assay: binders of neuregulin-1 EGF-like domain, primary screen, biochemical, small-molecule microarray, 635 nm fluorescence (AID 1081); settings: small-molecule microarray binding, higher = more signal;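 note: binding of the protein to compounds printed on small-molecule microarray slides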
[8] = FRG1 promoter luciferase signal modulators, primary screen, FRG1 inhibition for FSHD, cell-based, C2C12 myotubes, firefly/Renilla luciferase, luminescence (AID 1084); settings: higher = more signal, called active from +8 up or from −8 down
[9] = binders of probe aFST on microarray, primary screen, stem cell growth factor project, biochemical, small-molecule microarray, fluorescence 635/667 (AID 1086); settings: higher = more signal;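 note: score merges 667 nm fluorescence with signal-to-noise of each printed compound spot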
[10] = binders of probe aHhip on microarray, primary screen, stem cell growth factor project, biochemical, small-molecule microarray, fluorescence 635/667 (AID 1087); settings: higher = more signal;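 note: score merges spot fluorescence at 667nm with spot signal to noise ratio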
[11] = test system: PRMT1 (protein arginine N-methyltransferase 1); assay: PRMT1 binders on small-molecule microarrays, primary screen, biochemical, small-molecule microarray, 635 nm fluorescence (AID 1088); settings: small-molecule microarray binding, higher = more signal;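 note: binding of Prmt1 protein to compounds spotted on small-molecule microarray slides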
[12] = yeast growth modulation, basal conditions, primary screen, YJM789 clinical isolate, OD600, 24 h (AID 1089);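 note: growth of clinical yeast isolate S. cerevisiae YJM 789 seeded 1000 cells per well; test concentration not given here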; settings: S. cerevisiae YJM789 growth, higher = more signal, called active from +8 up or from −8 down
[13] = fission yeast growth modulation, primary screen, strain 972, OD600, 24 h, no modulator (AID 1090);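 note: basal condition with compound alone and no growth modifier present; test concentration not given here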; settings: S. pombe 972 growth, higher = more signal, called active from +8 up or from −8 down
[14] = S. cerevisiae growth modulation with rapamycin, primary screen, strain BY4716, OD600, 96 h (AID 1091); settings: higher = more signal, called active from +8 up or from −8 down; note: test concentration not given here
[15] = target: Torsin-1A-interacting protein 2 (Homo sapiens) (UniProt Q8NFQ8); assay: LULL1 binders on small-molecule microarray, primary screen, cell lysate, human LULL1 lysate, 635/667 nm fluorescence (AID 1092); settings: hLULL1 lysate binding, 635 nm fluorescence, higher = more signal;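 note: probe is lysate of COS7 cells overexpressing human LULL1; score merges per-feature 667 nm fluorescence with signal-to-noise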
Chain of Torsin-1A-interacting protein 2 (Homo sapiens) (Q8NFQ8 whole entry, looked up): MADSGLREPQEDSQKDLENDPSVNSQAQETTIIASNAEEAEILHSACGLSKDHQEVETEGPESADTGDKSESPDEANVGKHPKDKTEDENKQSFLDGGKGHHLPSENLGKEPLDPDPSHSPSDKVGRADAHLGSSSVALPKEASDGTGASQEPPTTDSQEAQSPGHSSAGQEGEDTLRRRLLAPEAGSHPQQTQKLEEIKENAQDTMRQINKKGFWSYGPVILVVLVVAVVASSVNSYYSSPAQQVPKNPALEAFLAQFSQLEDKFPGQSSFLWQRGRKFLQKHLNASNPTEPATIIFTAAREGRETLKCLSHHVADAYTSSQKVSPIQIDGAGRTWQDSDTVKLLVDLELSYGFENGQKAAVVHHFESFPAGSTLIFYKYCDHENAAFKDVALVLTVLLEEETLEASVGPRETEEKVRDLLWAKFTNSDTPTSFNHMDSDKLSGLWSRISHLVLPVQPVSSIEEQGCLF

[16] = E. coli growth modulation, two-sided OD650, primary screen, E. coli filamentation project, strain DRC41, 24 h (AID 1093); settings: OD650, 24 h, higher = more signal, called active from +8 up or from −8 down;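 note: MC1000 strain lacking acrAB efflux and sulA so SOS filamentation is blocked; test concentration not given here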
[17] = small-molecule microarray binders of probe aLefty2, primary screen, biochemical, biotinylated probe, 635/667 nm fluorescence (AID 1094); settings: higher = more signal;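 note: score merges spot fluorescence near 667 nm with spot signal-to-noise ratio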
[18] = test system: Noggin (protein binding on small-molecule microarray); assay: Noggin binders on small-molecule microarray, primary screen, biochemical, 635/667 nm fluorescence (AID 1095); settings: 635 nm fluorescence, higher = more signal;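 note: score merges 667 nm feature fluorescence with signal to noise over triplicate slides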
[19] = target: Neurogenic locus notch homolog protein 3 (Homo sapiens) (UniProt Q9UM47); assay: NOTCH3 binders on small-molecule microarray, primary screen, biochemical, 635/667 nm fluorescence (AID 1096); settings: NOTCH3 binding, 635 nm fluorescence, higher = more signal
[20] = small-molecule microarray binders of probe aEGFR, primary screen, biochemical, biotinylated probe, 635/667 nm fluorescence (AID 1097); settings: higher = more signal;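 note: probe is a biotinylated anti-EGFR antibody binding compounds printed on slides; score combines fluorescence near 667 nm and signal to noise of each spot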

| Structure (SMILES) | composite z-score [1] | composite z-score [2] | composite z-score [3] | composite z-score [4] | composite z-score [5] | composite z-score [6] | composite z-score [7] | z-score [8] | composite z-score [9] | composite z-score [10] | composite z-score [11] | z-score [12] | z-score [13] | z-score [14] | composite z-score [15] | z-score [16] | composite z-score [17] | composite z-score [18] | composite z-score [19] | composite z-score [20] |
| --- | --- | --- | --- | --- | --- | --- | --- | --- | --- | --- | --- | --- | --- | --- | --- | --- | --- | --- | --- | --- |
| COCCOC(=O)N1C(=O)[C@@]2(c3ccccc31)[C@H](c1ccccc1OCCO)N1[C@H](c3ccccc3)[C@H](c3ccccc3)OC(=O)[C@H]1[C@@H]2C(=O)N1CCN(c2ncccn2)CC1 | 0.0686 | 1.07 | -0.0629 | 0.0228 | 0.598 | 1.38 | 1.18 | -2.05 (inactive) | 0.152 | -0.0672 | 1.54 | 1.68 (inactive) | 1.58 (inactive) | 8.88 (active) | 2.59 | 0.22 (inactive) | -0.0529 | 0.994 | 1.11 | -0.12 |
| C=CC1(C(=O)OC)CC=C(C(=O)OC)CC1 (stereo not given) | -0.219 | 0.191 | -0.0226 | 1.17 | 1.12 | 1.73 | 1.12 | -0.941 (inactive) | 0.0908 | 0.0623 | 0.911 | -1.64 (inactive) | 0.358 (inactive) | -0.624 (inactive) | 0.531 | -0.487 (inactive) | -0.0449 | 0.533 | 0.57 | 0.0413 |
| COCCOC(=O)N1C(=O)[C@@]2(c3cc(C#CC4(O)CCCCCC4)ccc31)[C@H](c1ccccc1OCCO)N1[C@H](c3ccccc3)[C@H](c3ccccc3)OC(=O)[C@H]1[C@@H]2C(=O)N1CCN(c2ncccn2)CC1 | -0.383 | 0.604 | -0.0425 | 0.801 | 1.08 | 1.15 | 1.26 | -0.422 (inactive) | 0.484 | -0.134 | 1.55 | 2.46 (inactive) | 1.5 (inactive) | 6.01 (inactive) | 2.73 | 1.02 (inactive) | 0.028 | 0.574 | 0.959 | 0.219 |
| COc1ccc(CCNC(=O)[C@@H]2c3ccccc3C(=O)N(Cc3ccccc3Cl)[C@H]2c2ccc(CO)cc2)cc1 | 0.199 | 0.0795 | -0.123 | 0.218 | 0.586 | 0.8 | 1.38 | -2.28 (inactive) | 0.19 | -0.214 | 0.533 | -0.874 (inactive) | -0.96 (inactive) | 0.35 (inactive) | 1.65 | -0.139 (inactive) | -0.0299 | -0.215 | 0.124 | 0.0121 |
| CCOC(=O)C1=CC[C@@H](c2ccccc2)N(S(=O)(=O)c2ccc(C)cc2)[C@H]1c1ccccc1C | 0.158 | -0.0515 | -0.0895 | 0.49 | 1.47 | 0.393 | 0.714 | -3.47 (inactive) | 0.789 | 0.115 | 0.473 | -0.602 (inactive) | 0.903 (inactive) | -0.3 (inactive) | 1.97 | -0.3 (inactive) | 0.066 | 0.72 | 0.913 | -0.0675 |
